Results reported in PubChem BioAssay (Tox21).
Inconclusive results are not listed. Unmarked numbers belong to inactive results. Calls come from the whole dose curve; as a rule, active = well fitted cell-killing curve with a large enough effect in the repeat runs; inconclusive = weak or mixed curves, or effect the other way; inactive = flat fitted curve, though single readings scatter.

assay: qHTS assay to identify small molecule antagonists of the estrogen receptor alpha (ER-alpha) signaling pathway using the BG1 cell line in the presence of 0.1 nM 17-beta-estradiol - cell viability counter screen (AID 1259241); conditions: VM7Luc4E2 (BG1) viability, CellTiter-Fluor protease, 22 h, 0.1 nM estradiol agonist added; series mostly up to 92.4 µM; activity change, negative = cytotoxicity: at the top concentration; note: nearly all actives have a fitted effect of over 40% in size
Text: National Center for Advancing Translational Sciences [NCATS]
NIH Chemical Genomics Center [NCGC]
U.S. Environmental Protection Agency [EPA]
National Institutes of Environmental Health Sciences [NIEHS]
National Toxicology Program [NTP]
U.S. Food and Drug Administration [FDA]
Estrogen receptor (ER), a member of the nuclear hormone receptor plays an important role in development, metabolic homeostasis and reproduction. Two subtypes of ER, ER-alpha and ER-beta, have similar expression patterns with some uniqueness in both types. Endocrine disrupting chemicals (EDCs) and their interactions with steroid hormone receptors like ER causes disruption of normal endocrine function. Therefore, it is important to understand the effect of environmental chemicals in ER signaling pathway. For identifying ER antagonists, VM7Luc4E2 cell line was used to screen against Tox21 compound libraries.
VM7Luc4E2 cell line (provided by Denison MS, University of California) endogenously express full-length ER-alpha and is stably transfected with a plasmid containing four estrogen responsive elements (ERE) upstream of a luciferase reporter gene. The current screening for identification of ER-alpha inhibitors against Tox21 compound libraries used lower concentration (0.1 nM) of 17beta-Estradiol as a stimulator. The cytotoxicity of the Tox21 compound libraries against VM7Luc4E2 cell line was tested by measuring live-cell protease activity using CellTiter-Fluor assay in the same wells.
Tox21 Assay Protocol Summary:
VM7Luc4E2 cells were cultured in phenol red free assay medium containing 10% charcoal stripped FBS for 5 days prior to the assay. The cells were dispensed at 4,000 cells/well in 4 uL of assay medium into white wall/solid-bottom 1536-well plates (Corning Life Sciences, Corning, NY) using a Multidrop Combi (ThermoFisher Scientific, Waltham, MA) dispenser. After the assay plates were incubated at 37C and 5% CO2 for 24 hr, 23 nL of compounds dissolved in DMSO, positive controls or DMSO only was transferred to the assay plates by a Pintool station (Kalypsys, San Diego, CA). The transfer of compounds was followed by the addition of 1 uL of 0.1 nM (final concentration) agonist (17beta-Estradiol)/assay medium using a Flying Reagent Dispenser (FRD, Aurora Discovery, San Diego, CA). The plates were incubated at 37C and 5% CO2 for 22 hr. For cytotoxicity assay, 1 uL of CellTiter-Fluor reagent (Promega Corporation, Madison, WI) was added to each well using the FRD and after 30 min incubation at 37C and 5% CO2, The fluorescence intensity was measured using ViewLux plate reader (PerkinElmer, Shelton, CT).
% is set by controls: 0 for no effect and ±100 for the full control effect.

Q: With CN(C)CCOCCO as the compound, how does the “activity change, negative = cytotoxicity” value read?
A: 10.6%

Q: For Cc1ccc2ccc(Cl)cc2n1, which “activity change, negative = cytotoxicity” value is on record?
A: 1.92% [at 42.5 µM]

Q: Which “activity change, negative = cytotoxicity” value does the source give for O=C(O)C(=O)Cc1ccccc1 here?
A: -2.41%

Q: For Cc1cccc(OCC(O)CNC(C)(C)C)c1C (stereo not given), which “activity change, negative = cytotoxicity” value is on record?
A: -10.4% [at 42.5 µM]

Q: Which “activity change, negative = cytotoxicity” value does the source give for CC(=O)CCCCn1c(=O)c2c(ncn2C)n(C)c1=O here?
A: 1.92% [at 42.5 µM]

Q: Which “activity change, negative = cytotoxicity” value does the source give for Cc1ccccc1N=O here?
A: -5.07%

Q: For NCCN1CCOCC1, which “activity change, negative = cytotoxicity” value is on record?
A: 1.14%

Q: For CCOC(=O)CC(=O)c1ccccc1, which “activity change, negative = cytotoxicity” value is on record?
A: -2.07%

Q: Which “activity change, negative = cytotoxicity” value does the source give for CCCCOCCOC(=O)COc1nc(Cl)c(Cl)cc1Cl here?
A: 14.2%

Q: With O=C(CCN1CCN(CCO)CC1)N1c2ccccc2Sc2ccc(C(F)(F)F)cc21 as the compound, how does the “activity change, negative = cytotoxicity” value read?
A: -5.84% [at 42.5 µM]

Q: Which “activity change, negative = cytotoxicity” value does the source give for C=CC(OCC)OCC here?
A: 13.1%

Q: With CNC(=O)[C@H]1O[C@@H](n2cnc3c(NCc4cc(Cl)ccc4OCc4cc(C)no4)ncnc32)[C@H](O)[C@@H]1N as the compound, how does the “activity change, negative = cytotoxicity” value read?
A: -3.25%

Q: With CCC(C=O)CC as the compound, how does the “activity change, negative = cytotoxicity” value read?
A: 3.92%

Q: Which “activity change, negative = cytotoxicity” value does the source give for O=S(=O)(O)CCN1CCN(CCO)CC1 here?
A: 1.72%

Q: For CC(C(=O)O)c1ccc2c(c1)CC(=O)c1ccccc1S2 (stereo not given), which “activity change, negative = cytotoxicity” value is on record?
A: 3.63% [at 42.5 µM]

Q: With CCCCCCCCCCCCCC as the compound, how does the “activity change, negative = cytotoxicity” value read?
A: 0.437%

Q: With COc1cc(NS(=O)(=O)c2ccc(N)cc2)nc(OC)n1 as the compound, how does the “activity change, negative = cytotoxicity” value read?
A: 6.61% [at 42.5 µM]

Q: For NNc1nnc(NN)c2ccccc12, which “activity change, negative = cytotoxicity” value is on record?
A: 5.97% [at 42.5 µM]

Q: With CCOC(=O)[C@H](CCc1ccccc1)N[C@@H](C)C(=O)N1C(=O)N(C)C[C@H]1C(=O)O as the compound, how does the “activity change, negative = cytotoxicity” value read?
A: 6.85% [at 42.5 µM]

Q: With CCCCCCN as the compound, how does the “activity change, negative = cytotoxicity” value read?
A: -17.2%

Q: For Cc1nc2n(c(=O)c1CCN1CCC(c3noc4cc(F)ccc34)CC1)CCC[C@H]2O, which activity change, negative = cytotoxicity is on record?
A: 1.89% [at 19 µM]

Q: Which “activity change, negative = cytotoxicity” value does the source give for COc1cc2c(cc1OC)C(=O)CC2 here?
A: 8.09% [at 42.5 µM]

Q: Which “activity change, negative = cytotoxicity” value does the source give for CC(C)C(=O)OCCc1ccccc1 here?
A: 2.88%

Q: For O=C(OCC(COC(=O)c1cccnc1)(COC(=O)c1cccnc1)COC(=O)c1cccnc1)c1cccnc1, which “activity change, negative = cytotoxicity” value is on record?
A: -8.75% [at 42.5 µM]

Q: With CC1COc2ccccc2N1 (stereo not given) as the compound, how does the “activity change, negative = cytotoxicity” value read?
A: -5.93%

Q: Which “activity change, negative = cytotoxicity” value does the source give for Cc1ccc(S(=O)(=O)O)c(C)c1 here?
A: -0.399%

Q: Which “activity change, negative = cytotoxicity” value does the source give for CC(C)=O here?
A: 3.48%

Q: Which “activity change, negative = cytotoxicity” value does the source give for COc1ccc(C2CNC(=O)C2)cc1OC1CCCC1 (stereo not given) here?
A: -1.23% [at 42.5 µM]

Q: Which “activity change, negative = cytotoxicity” value does the source give for C[Si](C)(C)C here?
A: -8.16%

Q: For O=P(O)(O)OP(=O)(O)O, which “activity change, negative = cytotoxicity” value is on record?
A: 2.22%

Q: With On1nnc2ccccc21 as the compound, how does the “activity change, negative = cytotoxicity” value read?
A: -3.25%

Q: With COc1cc2c(cc1OC)[C@@H]1CC(=O)[C@@H](CC(C)C)CN1CC2 as the compound, how does the “activity change, negative = cytotoxicity” value read?
A: 0.36% [at 42.5 µM]

Q: For CC(C)(C)c1cc(CCC(=O)NN)cc(C(C)(C)C)c1O, which “activity change, negative = cytotoxicity” value is on record?
A: -3.04%

Q: With CCCN1C[C@H](CSC)C[C@@H]2c3cccc4[nH]cc(c34)C[C@H]21 as the compound, how does the “activity change, negative = cytotoxicity” value read?
A: -0.963% [at 42.5 µM]

Q: With CC1=CCC(C(C)C)=CC1 as the compound, how does the “activity change, negative = cytotoxicity” value read?
A: 5.3%

Q: Which “activity change, negative = cytotoxicity” value does the source give for O=C1c2cccc3c2[C@H](CCC3)CN1[C@@H]1CN2CCC1CC2 here?
A: -19.4% [at 42.5 µM]

Q: With Cc1cccc2nccnc12 as the compound, how does the “activity change, negative = cytotoxicity” value read?
A: -2.66%

Q: For O=C(O)CCSSCCC(=O)O, which “activity change, negative = cytotoxicity” value is on record?
A: 0%

Q: For COc1ccc2nc(SCc3ncc(C)c(OC)c3C)[nH]c2c1, which “activity change, negative = cytotoxicity” value is on record?
A: 2.52% [at 42.5 µM]

Q: With CC(=O)Nc1ccc(S(=O)(=O)Cl)cc1 as the compound, how does the “activity change, negative = cytotoxicity” value read?
A: 6.91%
